# Sampled rows, rich in hits. Any-hit rate of the full collection: about 17%.
# DT40 TDP1 CPT: DT40-hTDP1 cell growth loss with CPT; chicken DT40 Tdp1-/-;hTDP1 cells + 20 nM CPT, ATP luminescence, 48 h; Potency, µM (series often up to 46.2 µM), inactives show at the highest dose activity change, negative = growth inhibition, actives largely listed as inhibitors; 420,000 tested, 12% active; AID 686979; further: on the % scale 0 is the no-effect control and ±100 the full control effect; nearly all actives have a fitted effect of over 55% in size
#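 Chicken DT40 Tdp1-/- cells complemented with human TDP1, 400 cells/well, exposed to compounds plus 20 nM camptothecin for at least 48 h at 37 C; viability read as ATP content by CellTiter-Glo luminescence.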
# TDP1 cell noCPT: qHTS for Inhibitors of human tyrosyl-DNA phosphodiesterase 1 (TDP1): qHTS in cells in absence of CPT; DT40 Tdp1-/- hTDP1 cells, no CPT, ATP luminescence, 48 h; Potency, µM (top dose mostly 46.2 µM), for inactives: at the highest dose activity change, negative = growth inhibition, usual class: inhibitors; 420,000 tested, 15% active; further: on the % scale 0 is the no-effect control and ±100 the full control effect; nearly all actives have a fitted effect of over 55% in size
#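 Luminescent ATP content (CellTiter-Glo) served as the growth readout. Knockout chicken DT40 cells expressing human TDP1 were exposed to compounds without camptothecin for a minimum 48 hr at 37 °C.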
# ATXN viability: viability counter-screen for ATXN expression inhibitors. S2 cells (HEK-293 line with an ATXN2-luciferase reporter) viability, CellTiter-Fluor protease fluorescence, 24 h. Potency, µM (highest dose often 56.7 µM), actives largely listed as cytotoxic. 400,000 tested, 0.49% active; further: nearly all actives have a fitted effect of over 40% in size
# ATXN2 expr inh: reduces ATXN2 reporter expression in HEK-293 cells; HEK-293 ATXN2-luciferase reporter, luminescence, 24 h; Potency, µM (highest dose often 57 µM), without a hit: at the top dose activity change, negative = inhibition, actives largely listed as inhibitors; 360,000 tested, 0.72% active; AID 1745845; further: on the % scale 0 is the no-effect control and ±100 the full control effect; nearly all actives have a fitted effect of over 55% in size
#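 ATXN2-luciferase reporter cells (luciferase flanked by upstream and downstream ATXN2 gene portions) were treated 24 h at 37 °C with compounds at up to 57 uM. SteadyGlo luminescence gave expression; GF-AFC fluorescence gave viability.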
# HepG2 viability: kills HepG2 cells in TGF-b inhibitor counter-screen. AID 588856. HepG2 CAGA-GFP viability, ATP luminescence, 18 h. 410,000 tested, 0.76% active. Potency, µM (doses to about 46.1 µM), for inactives: top-dose activity change, negative = cytotoxicity, usual class: cytotoxic
#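 HepG2 CAGA-GFP cells (1000/well, DMEM with 1% FBS) received compound, then TGF-beta at 500 pg/mL final, and were incubated 18 hours at 37 degrees C. Viability was read by CellTiter-Glo luminescence. Media-only wells were set as complete cell-killing and DMSO as no toxicity.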
# TGFb inhibitor: blocks TGF-b signaling; HepG2 CAGA-GFP TGF-b/SMAD3 reporter, GFP fluorescence, 18 h; TGF-beta stimulated, 500 pg/mL final; Potency, µM (series often up to 46.1 µM), for the others: at the highest dose activity, negative = inhibition, usual class: inhibitors; 410,000 tested, 1.2% active; AID 588855; further: on the % scale 0 is the no-effect control and ±100 the full control effect; nearly all actives have a fitted effect of over 65% in size
#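 Per well, imaged GFP fluorescence of HEPG2 CAGA-GFP cells gives the signal; cells get compound, then TGF-beta (500 pg/mL final), 18 h at 37 degrees C; %Activity versus -TGF-beta and +DMSO controls.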
# * hit, by the source's call; i = inactive; ? = inconclusive; · = no result given. The call rests on the fitted dose curve; in most records, active means well fitted curve in the direction sought with a large enough effect; inconclusive means small, poorly fitted or top-dose-only effect, or another doubt; inactive means no such curve, though single readings can be large; an effect the other way counts as inactive or inconclusive. Potency means the concentration at half of the fitted maximal effect.
SMILES,DT40 TDP1 CPT,TDP1 cell noCPT,ATXN viability,ATXN2 expr inh,HepG2 viability,TGFb inhibitor
COCC(C)n1c(C)cc(C(=O)CSc2nc(C)c(C)c(C)n2)c1C (centres undefined),?,15µM*,i,·,8%,-17%
CC(C)CCc1noc(CN2CCN(CC(=O)NC(C)C)CC2)n1,26µM*,26µM*,i,-31%,5%,8%
O=C(O)c1ccc(-c2cc3cccnc3c(-c3ccc4nonc4c3)n2)cc1,·,·,·,-24%,·,·
CCc1ccc2c(CN3CCN(S(=O)(=O)c4ccccc4F)CC3)cc(=O)oc2c1,-95%,23µM*,i,-24%,0%,-4%
CC(C)(C)CC(C)(C)N=C1Nc2cc(Cl)c(Cl)cc2NC12C[C@H]1CCC(=O)N3CC[C@@H](C2)[C@@H]13 (some centres undefined),?,?,·,?,13µM*,11µM*
CCCCn1c(-c2cccc(F)c2)nc2c1c(=O)[nH]c(=O)n2CC(C)C,-28%,?,i,-5%,4%,0%
CCOC(=O)C1=CN(CC)S(=O)(=O)NC1c1ccc2ccccc2c1 (centres undefined),1%,-29%,i,2%,3%,-5%
COCCCNC(=O)C1CCN(c2cc(C)nc3c(-c4ccc(OC)c(OC)c4)c(C)nn23)CC1,-18%,16µM*,i,14%,7%,-14%
Cc1ccc(S(=O)(=O)N(CC(=O)N2CCc3ccccc3C2)c2ccc(Cl)c(Cl)c2)cc1,?,?,i,2%,-40%,-14%
COc1ccc(F)c(CN2CCC(CO)(Cc3cccc(C(F)(F)F)c3)CC2)c1,?,?,i,-36%,-45%,?
COc1ccccc1/C=C1\SC(=S)N(CCC(=O)Nc2cc(C)on2)C1=O,-19%,?,i,-29%,2%,12%
COC(=O)[C@@]1(C(C)C)N=C(c2cc(OC)c(OC)c(OC)c2)[C@]2(O1)C(=O)Nc1ccccc12,-5%,?,?,-1%,·,·
Cc1cc(OCC(=O)N2CCc3ccccc3C2)c(C)cc1Br,?,16µM*,i,-3%,-34%,?
CCOc1ccc(N2CC(NC(=O)C(=O)c3c[nH]c4ccccc34)CC2=O)cc1 (centres undefined),-25%,?,·,·,-15%,0%
COc1ccc(NC(=O)Nc2ccc(F)cc2F)cc1,9.2µM*,5.8µM*,i,38%,0%,-1%
O=C1CC(c2ccccc2)Cc2nc(N3CCc4ccccc4C3)ncc21 (centres undefined),?,?,i,-8%,-13%,2%
Cc1ccc(NS(=O)(=O)c2ccc3[nH]c4c(c3c2)CCCCCC4)cc1Cl,?,?,?,?,13µM*,11µM*
CCc1nnc2c(NCc3ccccc3OC)nc3ccccc3n12,-29%,-7%,·,·,-4%,0%
CCCCCCn1cc(CN2CC(N3CCN(Cc4ccccc4F)CC3)CS2(=O)=O)nn1 (centres undefined),-30%,?,i,-6%,·,·
Cc1ccc2nc(SCc3nc4cc(Cl)ccc4c(=O)[nH]3)[nH]c2c1,-9%,?,i,-20%,-13%,18%
COc1cc(-c2nc3ccc(C)cn3c2Nc2ccc3c(c2)OCCO3)ccc1O,?,?,?,13%,-12%,11%
O=c1nc2ccccc2c2n1CC(CN1CCN(c3ccccc3F)CC1)N2 (centres undefined),?,13µM*,i,-4%,-13%,1%
